From PubChem BioAssay (Tox21) come the findings set out here.

Structures are written as SMILES. Inconclusive results are not listed. Unmarked numbers belong to inactive results. Activity calls are given as the source filed them. The call rests on the fitted dose curve; in most records, active means well fitted curve in the direction sought with a large enough effect in the repeat runs; inconclusive means weak or mixed curves; inactive means no such curve, though single readings can be large; an effect the other way counts as inactive or inconclusive.
On the % scale 0 is the no-effect control and ±100 the full control effect.

The first test can be described thus: Caspase-3/7 induction in HepG2 cells by small molecules, qHTS assay (AID 1346978). Further: nearly all actives have a fitted effect of over 15% in size. Further: potency means the concentration at half of the fitted maximal effect. To be noted: HepG2 caspase-3/7 activation, Caspase-Glo luminescence, 17 h; series mostly up to 92.4 µM; caspase activation: at the top concentration. In a few lines:
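Wild-type HepG2 cells, 2,000/well, settled 5 hr at 37 C and 5% CO2, then compound-treated for 17 hr; caspase-3/7 activity read by luminescent Caspase-Glo 3/7 after 30 min at room temperature.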
In general terms: qHTS replaces the single test concentration by a dilution series.
As for `Cc1ccc(Nc2c(F)cccc2Cl)c(CC(=O)O)c1`, the “caspase activation” value is -1.13% [at 42.5 µM].
The same measure, in the same setting: the result for `C=C(C)C(=O)OCCC(F)(F)C(F)(F)C(F)(F)C(F)(F)C(F)(F)C(F)(F)F` reads 0.547%; that for `C=C(C)c1ccccc1`, -1.45%; that for `CC(C)OC(=O)c1ccccc1C(=O)OC(C)C`, 0.856%.
Still for that read-out and setting: the result for `Cc1cc(CCC(=O)OCCOCCOCCOC(=O)CCc2cc(C)c(O)c(C(C)(C)C)c2)cc(C(C)(C)C)c1O` reads -2.13%; that for `Cc1cc(CCCOc2c(C)cc(-c3noc(C(F)(F)F)n3)cc2C)on1`, 0.172% [at 42.5 µM]; that for `O=c1[nH][nH]c(=O)c2cc([N+](=O)[O-])ccc12`, -0.662%.
On the same count and under the same terms, the result for `CCOC(=O)N1CCC(Nc2ccc(Cl)cc2N)CC1` reads 8.15% [at 42.5 µM]; that for `O=C1OC[C@H](Cc2cccc(O)c2)[C@H]1Cc1cccc(O)c1`, 0.045% [at 42.5 µM].
Take `COc1ccc2nc(S(=O)Cc3ncc(C)c(OC)c3C)[nH]c2c1` (stereo unspecified): the Potency entry is “inactive”.
Regarding `CC(=O)OCC1=C(C(=O)O)N2C(=O)[C@@H](NC(=O)CSc3ccncc3)[C@H]2SC1`, the “caspase activation” value was -2.19% [at 42.5 µM].
As for `CSSc1ccoc1C`, the “caspase activation” value is -1.16%.
Same read-out and setting: the result for `CCCCCCCC/C=C\CCCCCCCC(=O)OCCO` reads -0.334%; that for `CCC(CO)(CO)CO`, 0.165%; that for `CC1CCc2nccnc21` (stereo unspecified), -1.35%.
As to `CCCCC[C@H](O)/C=C/[C@H]1[C@H](O)CC(=O)[C@@H]1C/C=C\CCCC(=O)O`, the “caspase activation” value is -0.138% [at 42.5 µM].
As for `C[C@H](CS)C(=O)N1CCC[C@H]1C(=O)O`, the “caspase activation” value was 0.415% [at 42.5 µM].
Still for that read-out and setting: the value for `COc1ccc(CCN(C)CCCN2CCc3cc(OC)c(OC)cc3CC2=O)cc1OC` was 1.55% [at 42.5 µM].
The same measure, in the same setting: the result for `CC(CN(CCN(CC(C)OCCO)CC(C)OCCO)CC(C)OCCO)OCCO` (stereo unspecified) reads -0.0264%; that for `CC(C)COC(=O)COc1cc(Cl)c(Cl)cc1Cl`, -0.268%.
In the case of `Cc1ccc(NC(=O)N(C)C)cc1NC(=O)N(C)C`, the “caspase activation” value is -0.666%.
Same read-out and setting: the value for `CC(C(=O)O)c1ccc(C(=O)c2cccs2)cc1` (stereo unspecified) was -12.9% [at 42.5 µM].
Still for that read-out and setting: the result for `CCCCCCCCCCCC(=O)OCC(O)CO` (stereo unspecified) reads -1.21%.
The same measure, in the same setting: the value for `C=CCOC(=O)COCCC(C)C` was -0.263%.
As to `CCNc1nc(N)nc(Cl)n1`, the “caspase activation” value was -1.66%.
The same measure, in the same setting: the result for `O=C(CCS)OCC(COC(=O)CCS)(COC(=O)CCS)COC(=O)CCS` reads -0.0192%.
Turning to `CC1=CC[C@@]23C[C@@H]1C(C)(C)[C@@H]2CC[C@H]3C`, the “caspase activation” value is -0.854%.
Regarding `CC(=O)Oc1cccc(O)c1`, the “caspase activation” value was -0.286% [at 42.5 µM].
Regarding `Cc1cccc2sc(N)nc12`, the “caspase activation” value was -2.41%.
The same measure, in the same setting: the result for `Nc1ccc(NC(=O)c2ccc(N)cc2)cc1` reads -4.84%; that for `CCCCOCCOC(=O)c1cccnc1`, -0.285% [at 42.5 µM].
On the same count and under the same terms, the result for `Cc1ccc(S(=O)(=O)NC(=O)NC2CCCCC2)cc1` reads -0.64% [at 42.5 µM]; that for `COc1ccc(-c2cc(=S)ss2)cc1`, -7.07% [at 42.5 µM].
As for `OCC(CO)n1cnc(-c2ccc(F)cc2)c1-c1ccnc(Oc2ccccc2)n1`, the “caspase activation” value is -2.57%.
As to `O=[N+]([O-])c1ccc2ncccc2c1`, the “caspase activation” value was -1.11%.
Same read-out and setting: the result for `FC(F)(F)C(F)(F)C(F)(F)C(F)(F)CCI` reads 0.204% [at 42.5 µM].
Take `COc1ccc(/C=C/C(=O)c2ccc(OC)cc2OC)cc1`: the Potency was 10.6 µM (active).
Consider `CCC1CCC(CCC(=O)O)C1` (stereo unspecified), for which the “caspase activation” value is -2.38%.

A short description of the next test: Caspase-3/7 induction in CHO-K1 cells by small molecules, qHTS cell viability counter screen (AID 1346979). Further: nearly all actives have a fitted effect of over 35% in size. To be noted: CellTiter-Fluor fluorescence, 17 h; series mostly up to 92.4 µM; activity change, negative = cytotoxicity: at the top concentration. In a few lines:
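Cytotoxicity counter screen run in parallel with the caspase-3/7 assay: CHO-K1 cells, 16hr compound treatment at 37C, then CellTiter-Fluor for 1hr before fluorescence reading.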
In the case of `Cc1ccc(Nc2c(F)cccc2Cl)c(CC(=O)O)c1`, the “activity change, negative = cytotoxicity” value was 6% [at 42.5 µM].
The same measure, in the same setting: the value for `C=C(C)c1ccccc1` was 1.36%.
Turning to `Cc1cc(CCC(=O)OCCOCCOCCOC(=O)CCc2cc(C)c(O)c(C(C)(C)C)c2)cc(C(C)(C)C)c1O`, the “activity change, negative = cytotoxicity” value is 2.1%.
The same measure, in the same setting: the result for `Cc1cc(CCCOc2c(C)cc(-c3noc(C(F)(F)F)n3)cc2C)on1` reads -11% [at 42.5 µM].
On the same count and under the same terms, the value for `O=c1[nH][nH]c(=O)c2cc([N+](=O)[O-])ccc12` was -7.21%.
As for `CCOC(=O)N1CCC(Nc2ccc(Cl)cc2N)CC1`, the “activity change, negative = cytotoxicity” value was -1.51% [at 42.5 µM].
Turning to `O=C1OC[C@H](Cc2cccc(O)c2)[C@H]1Cc1cccc(O)c1`, the “activity change, negative = cytotoxicity” value was -0.497% [at 42.5 µM].
Same read-out and setting: the value for `CC(=O)OCC1=C(C(=O)O)N2C(=O)[C@@H](NC(=O)CSc3ccncc3)[C@H]2SC1` was -3.29% [at 42.5 µM]; that for `CSSc1ccoc1C` was 2.8%; that for `CCCCCCCC/C=C\CCCCCCCC(=O)OCCO` was -2.54%.
With `CC1CCc2nccnc21` (stereo unspecified), the “activity change, negative = cytotoxicity” value was 3.98%.
For the molecule `C[C@H](CS)C(=O)N1CCC[C@H]1C(=O)O`, the “activity change, negative = cytotoxicity” value was 4.48% [at 42.5 µM].
Still for that read-out and setting: the value for `CC(CN(CCN(CC(C)OCCO)CC(C)OCCO)CC(C)OCCO)OCCO` (stereo unspecified) was -2.43%.
